# In PubChem BioAssay (Tox21):
# Records with an inconclusive call do not appear. Active and inactive are the calls of the source. Calls follow the shape of the dose curve; as a rule, active = well fitted activation curve with a large enough effect in the signal ratio in the repeat runs (not every such curve was filed as active); inconclusive = weak or mixed curves; inactive = flat fitted curve, though single readings scatter; the % refers to the signal ratio.
# Assay: qHTS assay to identify small molecule agonists of H2AX (AID 1224845)
# Conditions: CHO-K1 phospho-H2AX Ser139 HTRF, 3 h; series mostly up to 154 µM; activation (H2AX phosphorylation): at the top concentration
# Source text: National Center for Advancing Translational Sciences [NCATS]
# NIH Chemical Genomics Center [NCGC]
# U.S. Environmental Protection Agency [EPA]
# National Institutes of Environmental Health Sciences [NIEHS]
# National Toxicology Program [NTP]
# U.S. Food and Drug Administration [FDA]
# HTRF phospho-H2AX (Ser139) assay (Cisbio Bioassays, US) enables the quantitative detection of the histone variant H2AX when phosphorylated on serine 139. When double-stranded DNA breaks, either by ionizing radiation or endogenous physiological processes, H2AX becomes phosphorylated at Ser139. This phospho-Ser139 serves as a sensitive biomarker for the detection of such breaks, localizing the site of DNA repair. So, HTRF phospho-H2AX Ser139 is a pertinent assay to study genome stability, the cell cycle, DNA repair, and it serves as a biomarker for cancer, and to understand aging. Wild type CHO-K1 cells were used to identify the inducers of Phospho-H2AX Ser 139 from the Tox21 10K compound collections.
# Tox21 Assay Protocol Summary:
# The CHO-K1 cells suspended in culture medium containing 10% FBS were dispensed at 1000 cells/ 3 ul/well in 1536-well white wall/solid bottom plates (Greiner Bio-One North America, NC) using a Multidrop Combi (Thermo Fisher Scientific Inc., Waltham, MA). After the assay plates were incubated at 37C overnight, 23 nl of compounds at 15 concentrations (from 5-48 columns) or positive control (from 1 to 4 columns) were transferred to the assay plates using a Pintool station (Wako, San Diego, CA) into each well resulting in a final DMSO concentration of 0.76%. After 3hr incubation at 37C, 1 uL/well Supplemented Lysis buffer (diluted 100 fold blocking reagent in lysis buffer) (HTRF Phospho-H2A.X (S139) Assay kit from Cisbio US Inc., Bedford, MA) was added using a Flying Reagent Dispenser (FRD) (Aurora Discovery, CA). After 10sec spin at 1000 rpm in a plate centrifuge, the assay plates were incubated at room temperature for 30 min. Then followed by the addition of 1 uL/well detection buffer (containing a mixture of two antibodies, one labeled with cryptate, Anti pH2AX (S139)-K and another labeled with d2, Anti H2AX-d2) using FRD. After incubation at room temperature for 24 hr, the time resolved fluorescence at excitation 320 nm and emissions at 665 nm and 620 nm was measured using an Envision plate reader (PerkinElmer, Waltham, MA).
# % is scaled to controls: 0 for no effect and ±100 for the full control effect; potency is read from the fitted curve at half-maximal effect.
SMILES,activation (H2AX phosphorylation),Potency
Cc1ccc(S(=O)(=O)NC2CCCCC2)cc1,0.217% (inactive),–
C=CCNc1nc(NCC=C)nc(N2CCN(C(c3ccc(F)cc3)c3ccc(F)cc3)CC2)n1,-3.92% [at 70.9 µM] (inactive),–
CCC(C)(C)C1CCC(O)CC1 (stereo not given),-3.3% (inactive),–
CCCCCCCC/C=C\CCCCCCCC(=O)OC(CO)CO,-1.25% (inactive),–
CC(=O)Oc1ccc2c(c1)CC[C@@H]1[C@@H]2CC[C@]2(C)[C@@H](O)CC[C@@H]12,2.31% [at 70.9 µM] (inactive),–
O=C(O)c1cccnc1C(=O)O,-0.353% (inactive),–
CC1(C)C2=CCCC(C)(C)[C@]23CC[C@H]1C3,-1.22% (inactive),–
Nc1nccs1,2.25% (inactive),–
CC(C)(C)C(=O)C(Oc1ccc(Cl)cc1)n1ccnc1 (stereo not given),-1.92% [at 70.9 µM] (inactive),–
COC(=O)[C@@H]1CC2=CC(=O)CC[C@]2(C)[C@@]23O[C@@H]2C[C@@]2(C)[C@@H](CC[C@@]24CCC(=O)O4)[C@H]13,-0.067% [at 70.9 µM] (inactive),–
CCn1cc(C(=O)O)c(=O)c2cc(F)c(N3CCNCC3)nc21,-1.97% [at 70.9 µM] (inactive),–
C[Si]1(C)O[Si](C)(C)O[Si](C)(C)O1,0.54% (inactive),–
O=C1NCCN1,0.496% (inactive),–
CN1Cc2cc(C(=O)N3CCC(C4CCNCC4)CC3)ccc2N[C@@H](CC(=O)O)C1=O,1.34% [at 70.9 µM] (inactive),–
CC(CCO)CCc1ccccc1 (stereo not given),-2.04% (inactive),–
O=C(O)Cc1ccc(-c2ccccc2)cc1,-1.49% [at 70.9 µM] (inactive),–
CC(C)(O)c1ccccc1CC[C@@H](SCC1(CC(=O)O)CC1)c1cccc(/C=C/c2ccc3ccc(Cl)cc3n2)c1,-3.83% [at 70.9 µM] (inactive),–
CCCCCCOC(=O)CCCCCCCC(=O)OCCCCCC,-0.0387% (inactive),–
CCOC(=O)CC(=O)C(=O)OCC,-2.69% (inactive),–
O=[N+]([O-])c1cccc(S(=O)(=O)NCCNS(=O)(=O)c2cccc([N+](=O)[O-])c2)c1,-1.95% [at 70.9 µM] (inactive),–

SMILES,activation (H2AX phosphorylation),Potency
CC(C)(C)C(=O)O,-0.403% (inactive),–
Cc1nc2ccccn2c(=O)c1CCN1CCC(C(=O)c2ccc(F)cc2)CC1,-2.71% [at 70.9 µM] (inactive),–
COc1cc2ncnc(Nc3ccc(F)c(Cl)c3)c2cc1OCCCN1CCOCC1,-0.505% [at 70.9 µM] (inactive),–
C[N+](C)(C)CCOC(N)=O,-0.995% [at 70.9 µM] (inactive),–
CCOC(=O)C(C)Oc1ccc(Oc2nc3ccc(Cl)cc3o2)cc1 (stereo not given),-3.38% (inactive),–
c1ccc(COCc2ccccc2)cc1,0.301% (inactive),–
O=C(O)c1ccccc1NCCc1ccccc1,0.163% [at 70.9 µM] (inactive),–
COc1ccc(C(=O)c2cccc(O)c2)c(OC)c1,-2.33% (inactive),–
O=C(CCCCCCCCC#CI)Oc1ccccc1,-0.88% [at 70.9 µM] (inactive),–
CCCOC(=O)c1ccc(C(=O)OCCC)nc1,-0.545% (inactive),–
CN(C(=O)C(Cl)Cl)c1ccc(OC(=O)c2ccco2)cc1,-3.06% [at 70.9 µM] (inactive),–
O=C(NCCCN1CCOCC1)c1ccc(Cl)cc1,-4.34% [at 70.9 µM] (inactive),–
C/C=C/C=C/CCCCCCCO,0.0117% (inactive),–
NC(=O)Nc1ccc(Cl)c(Cl)c1,-0.193% (inactive),–
CCOC(=O)OCC,-2.05% (inactive),–
O=C(O)C(Cc1cc(I)c(O)c(I)c1)c1ccccc1 (stereo not given),-0.481% [at 70.9 µM] (inactive),–
Cc1nc2ccccc2s1,1.61% (inactive),–
Cc1cc(O)c2c(O)c3c(O)cccc3cc2c1,-3.44% [at 70.9 µM] (inactive),–
Fc1ccccc1[C@@H](F)COC1CCC(Nc2ncnc3[nH]ncc23)CC1 (stereo not given in full),1.52% (inactive),–
CCCCC(=O)O[C@]1(C(=O)CO)[C@@H](C)C[C@H]2[C@@H]3CCC4=CC(=O)C=C[C@]4(C)[C@@]3(F)[C@@H](O)C[C@@]21C,–,113 µM (active)
